# Laboratory results taken from the supplement of paper PMC6522484.
# Values joined by “and” are separate entries in the source; they are usually repeats but may differ in a detail not shown here. Equal entries are not always repeated. ± gives the standard deviation of the averaged measurements.
# System: DLD1
# Assay: TCF/Wnt firefly luciferase reporter signal relative to plate median (fraction of plate median); higher = higher Wnt reporter signal
# Details: 5 µM; treatment time 24 h; reporter: 7TFP
# How it was run: (§1)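 Normalisation used webcellHTS2 in additive mode without log transformation, scaling each well's luminescence to the plate median. The luminescence was firefly luciferase or CellTiterGlo, read on a Tecan F500 from parallel plates of colorectal cancer cells stably transduced with lentiviral TCF/Wnt firefly luciferase reporters. Those cells had been given library compounds at a final 5 µM for 24 h, and two independent replicates were averaged.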
row,SMILES,TCF/Wnt firefly luciferase reporter signal
1,NCCc1ccc(O)c(O)c1,1.01 and 1.02
2,CC(C)[C@@H](C)/C=C/[C@@H](C)[C@H]1CC[C@H]2C3=CC=C4C[C@@H](O)CC[C@]4(C)[C@H]3CC[C@]12C,0.912 ± 0.079
3,CC[N+](CC)(CC)CCOc1cccc(OCC[N+](CC)(CC)CC)c1OCC[N+](CC)(CC)CC,0.989 ± 0.1
4,C/C=C(/C(=C/C)c1ccc(O)cc1)c1ccc(O)cc1,1.07 ± 0.15
5,CCCOc1ccc2[nH]c(NC(=O)OC)nc2c1,0.959 ± 0.21
6,COc1cc(OC)c2c(c1Cl)O[C@@]1(C(=O)CC(=O)C[C@H]1C)C2=O,1.13 ± 0.057
7,CC1=CC2C(C(C)C)CCC(C)(O)C2CC1 (configuration not stated),1.02 ± 0.11
8,CC(CCC(=O)O)[C@H]1CCC2C3C[C@H](O)[C@@H]4C[C@H](O)CC[C@]4(C)C3CC[C@@]21C (stereo partly drawn) [alpha-HYDROXYDEOXYCHOLIC ACID],0.947 ± 0.1
9,CC(=O)[C@H]1CC[C@H]2[C@@H]3C[C@H](C)C4=CC(=O)CC[C@]4(C)[C@H]3[C@@H](O)C[C@]12C,1.01 ± 0.069
10,O=C1NC(Cc2ccc(O)cc2)C(=O)N2CCCC12 (configuration not stated) [Cyclo(tyrosylprolyl)],0.768 ± 0.15
11,O=c1ccn([C@@H]2O[C@H](COP(=O)(O)OP(=O)(O)OP(=O)(O)O)[C@@H](O)[C@H]2O)c(=O)[nH]1,0.921 ± 0.27
12,COc1cc(NS(=O)(=O)c2ccc(N)cc2)nc(OC)n1,0.895 ± 0.28
13,CC(C)(Oc1ccc(C2CC2(Cl)Cl)cc1)C(=O)O (configuration not stated),0.943 ± 0.18
14,"CC(=O)c1oc2c(C)c3oc(=O)cc(C)c3cc2c1C [2-Acetyl-3,5,9-trimethylfuro[3,2-g]-chromen-7-one (VFT-04)]",1.16 ± 0.028
15,C=CCCCCCCCCC(=O)[O-].C=CCCCCCCCCC(=O)[O-].[Zn+2],0.94 ± 0.24
16,O=C(CCCCCCCCCCCCC1CCCC1)Nc1ccc(S(=O)(=O)c2ccc(NC(=O)CCCCCCCCCCCCC3CCCC3)cc2)cc1,1.01 ± 0.12

row,SMILES,TCF/Wnt firefly luciferase reporter signal
1,CCCC(=O)O[C@]1(C(=O)CO)CC[C@H]2[C@@H]3CCC4=CC(=O)CC[C@]4(C)[C@H]3[C@@H](O)C[C@@]21C,0.895 ± 0.016
2,NCCCCC(=O)O,1.06 ± 0.19
3,CC(C)NNC(=O)c1ccncc1,1.07 ± 0.042
4,c1ccc(CC2=NCCN2)cc1,0.952 ± 0.082
5,CC1(C)S[C@@H]2[C@H](NC(=O)[C@H](N)c3ccccc3)C(=O)N2[C@H]1C(=O)O,1 ± 0.083
6,CC(=O)OCC1=C(C(=O)O)N2C(=O)[C@@H](NC(=O)CSc3ccncc3)[C@H]2SC1,0.985 ± 0.016
7,COc1cc2c(cc1OC)[C@@H]1Cc3ccc(OC)c(OC)c3CN1CC2,1.17 ± 0.18
8,Cc1cc(-c2ncc(CC(=O)Nc3ccc(-c4cnccn4)cn3)cc2C)ccn1,0.921 ± 0.042
9,O=C(O[C@@H]1Cc2c(O)cc(O)cc2O[C@@H]1c1cc(O)c(=O)c2c(O)c(O)cc([C@H]3Oc4cc(O)cc(O)c4C[C@H]3OC(=O)c3cc(O)c(O)c(O)c3)c2c1)c1cc(O)c(O)c(O)c1,0.903 ± 0.041
10,CN1C2CCC1CC(OC(=O)C(O)c1ccccc1)C2 (configuration not stated),1.05 ± 0.042
11,Nc1ccn([C@@H]2O[C@H](CO)[C@@H](O)[C@@H]2O)c(=O)n1,1.08 ± 0.11
12,C=CC1=C(C)c2cc3[nH]c(cc4nc(cc5[nH]c(cc1n2)c(C)c5CCC(=O)O)C(CCC(=O)O)=C4C)c(C)c3C=C,0.967 ± 0.027
13,C=C[C@@]1(C)CC(=O)[C@@]2(O)[C@](C)(O1)[C@@H](O)[C@@H](O)C1C(C)(C)CC[C@H](O)[C@@]12C (some centres not stated),0.923 ± 0.042
14,COCCOC(=O)C1=C(C)NC(C)=C(C(=O)OC(C)C)C1c1cccc([N+](=O)[O-])c1 (configuration not stated),0.967 ± 0.089
15,CN[C@H](CC(=O)O)C(=O)O,1.02 ± 0.014

# System: SW480
# Assay: as above
# Details: 5 µM; treatment time 24 h; reporter: 7TFP
# How it was run: as §1
row,SMILES,TCF/Wnt firefly luciferase reporter signal
1,NCCc1ccc(O)c(O)c1,0.963 and 0.967
2,CC(C)[C@@H](C)/C=C/[C@@H](C)[C@H]1CC[C@H]2C3=CC=C4C[C@@H](O)CC[C@]4(C)[C@H]3CC[C@]12C,1 ± 0.083
3,CC[N+](CC)(CC)CCOc1cccc(OCC[N+](CC)(CC)CC)c1OCC[N+](CC)(CC)CC,0.873 ± 0.21
4,C/C=C(/C(=C/C)c1ccc(O)cc1)c1ccc(O)cc1,1.09 ± 0.071
5,CCCOc1ccc2[nH]c(NC(=O)OC)nc2c1,0.957 ± 0.035
6,COc1cc(OC)c2c(c1Cl)O[C@@]1(C(=O)CC(=O)C[C@H]1C)C2=O,1.02 ± 0.028
7,CC1=CC2C(C(C)C)CCC(C)(O)C2CC1 (configuration not stated),0.957 ± 0.025
8,CC(CCC(=O)O)[C@H]1CCC2C3C[C@H](O)[C@@H]4C[C@H](O)CC[C@]4(C)C3CC[C@@]21C (stereo partly drawn) [alpha-HYDROXYDEOXYCHOLIC ACID],0.974 ± 0.052
9,CC(=O)[C@H]1CC[C@H]2[C@@H]3C[C@H](C)C4=CC(=O)CC[C@]4(C)[C@H]3[C@@H](O)C[C@]12C,1 ± 0.022
10,O=C1NC(Cc2ccc(O)cc2)C(=O)N2CCCC12 (configuration not stated) [Cyclo(tyrosylprolyl)],0.959 ± 0.028
11,O=c1ccn([C@@H]2O[C@H](COP(=O)(O)OP(=O)(O)OP(=O)(O)O)[C@@H](O)[C@H]2O)c(=O)[nH]1,0.958 ± 0.14
12,COc1cc(NS(=O)(=O)c2ccc(N)cc2)nc(OC)n1,0.8105 ± 0.0064
13,CC(C)(Oc1ccc(C2CC2(Cl)Cl)cc1)C(=O)O (configuration not stated),0.963 ± 0.17
14,"CC(=O)c1oc2c(C)c3oc(=O)cc(C)c3cc2c1C [2-Acetyl-3,5,9-trimethylfuro[3,2-g]-chromen-7-one (VFT-04)]",1.12 ± 0.078
15,C=CCCCCCCCCC(=O)[O-].C=CCCCCCCCCC(=O)[O-].[Zn+2],0.968 ± 0.041
16,O=C(CCCCCCCCCCCCC1CCCC1)Nc1ccc(S(=O)(=O)c2ccc(NC(=O)CCCCCCCCCCCCC3CCCC3)cc2)cc1,1 ± 0.036

row,SMILES,TCF/Wnt firefly luciferase reporter signal
1,CCCC(=O)O[C@]1(C(=O)CO)CC[C@H]2[C@@H]3CCC4=CC(=O)CC[C@]4(C)[C@H]3[C@@H](O)C[C@@]21C,0.956 ± 0.0057
2,NCCCCC(=O)O,0.9645 ± 0.00071
3,CC(C)NNC(=O)c1ccncc1,1.01 ± 0.021
4,c1ccc(CC2=NCCN2)cc1,1.01 ± 0.12
5,CC1(C)S[C@@H]2[C@H](NC(=O)[C@H](N)c3ccccc3)C(=O)N2[C@H]1C(=O)O,0.917 ± 0.027
6,CC(=O)OCC1=C(C(=O)O)N2C(=O)[C@@H](NC(=O)CSc3ccncc3)[C@H]2SC1,1.06 ± 0.057
7,COc1cc2c(cc1OC)[C@@H]1Cc3ccc(OC)c(OC)c3CN1CC2,1.03 ± 0.028
8,Cc1cc(-c2ncc(CC(=O)Nc3ccc(-c4cnccn4)cn3)cc2C)ccn1,0.847 ± 0.21
9,O=C(O[C@@H]1Cc2c(O)cc(O)cc2O[C@@H]1c1cc(O)c(=O)c2c(O)c(O)cc([C@H]3Oc4cc(O)cc(O)c4C[C@H]3OC(=O)c3cc(O)c(O)c(O)c3)c2c1)c1cc(O)c(O)c(O)c1,1.04
10,CN1C2CCC1CC(OC(=O)C(O)c1ccccc1)C2 (configuration not stated),1.12 ± 0.021
11,Nc1ccn([C@@H]2O[C@H](CO)[C@@H](O)[C@@H]2O)c(=O)n1,0.968 ± 0.14
12,C=CC1=C(C)c2cc3[nH]c(cc4nc(cc5[nH]c(cc1n2)c(C)c5CCC(=O)O)C(CCC(=O)O)=C4C)c(C)c3C=C,0.992 ± 0.0057
13,C=C[C@@]1(C)CC(=O)[C@@]2(O)[C@](C)(O1)[C@@H](O)[C@@H](O)C1C(C)(C)CC[C@H](O)[C@@]12C (some centres not stated),0.976 ± 0.13
14,COCCOC(=O)C1=C(C)NC(C)=C(C(=O)OC(C)C)C1c1cccc([N+](=O)[O-])c1 (configuration not stated),1.12 ± 0.11
15,CN[C@H](CC(=O)O)C(=O)O,0.85 ± 0.045
